SMILES strings stand for the structures. Records with an inconclusive call do not appear. The source made the active and inactive calls. The call rests on the fitted dose curve; in most records, active means well fitted curve in the direction sought with a large enough effect; inconclusive means small, poorly fitted or top-dose-only effect, or another doubt; inactive means no such curve, though single readings can be large; an effect the other way counts as inactive or inconclusive.

Assay [1] can be described thus: Quantitative High-Throughput drug screen in 47 multiple myeloma cell lines against the NCATS MIPE library collection: FR4_PLB cell viability assay (AID 1918924; further: nearly all actives have a fitted effect of over 35% in size; further: potency means the concentration at half of the fitted maximal effect). The method, boiled down: (§1)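 We plated 500 myeloma cells per well, pinned in MIPE 4.0 compounds, and incubated for 48 hours at 37C. ATP was then quantified with CellTiter-Glo, with DMSO and media-only wells defining 100% and 0%.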

The nature of assay [2]: Quantitative High-Throughput drug screen in 47 multiple myeloma cell lines against the NCATS MIPE library collection: Delta47_JCRB cell viability assay (AID 1918925; further: nearly all actives have a fitted effect of over 45% in size; further: potency means the concentration at half of the fitted maximal effect). The method, boiled down:
(§2)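 qHTS of the MIPE 4.0 collection: 500 myeloma cells/well, 48 h drug exposure at 37C in 5% CO2, then CellTiter-Glo for 5 min at room temperature before luminescence reading.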

Assay [3] is described as follows: Quantitative High-Throughput drug screen in 47 multiple myeloma cell lines against the NCATS MIPE library collection: ARP1_JJKsccF8 cell viability assay (AID 1918928; further: nearly all actives have a fitted effect of over 40% in size; further: potency means the concentration at half of the fitted maximal effect). The method, boiled down:
(§3)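 Viability screen: myeloma cells (500/well) incubated 48 h at 37 °C, humidified 5% CO2, with pinned library compounds; CellTiter-Glo added, luminescence read; DMSO wells set 100%, medium-only wells 0%.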

Assay [4] in a line: Quantitative High-Throughput drug screen in 47 multiple myeloma cell lines against the NCATS MIPE library collection: Karpas620_DSMZ cell viability assay (AID 1918959). Further: nearly all actives have a fitted effect of over 30% in size. Further: potency means the concentration at half of the fitted maximal effect. The method, boiled down: as §1
Assay [5] can be described thus: Quantitative High-Throughput drug screen in 47 multiple myeloma cell lines against the NCATS MIPE library collection: JIM3_ECACC cell viability assay (AID 1918963; further: nearly all actives have a fitted effect of over 35% in size; further: potency means the concentration at half of the fitted maximal effect). The method, boiled down: as §1
Assay [6] can be described thus: Quantitative High-Throughput drug screen in 47 multiple myeloma cell lines against the NCATS MIPE library collection: JJN3_DSMZ cell viability assay (AID 1918966; further: nearly all actives have a fitted effect of over 50% in size; further: potency means the concentration at half of the fitted maximal effect). The method, boiled down: as §2
Assay [7] can be described thus: Quantitative High-Throughput drug screen in 47 multiple myeloma cell lines against the NCATS MIPE library collection: Karpas25_ECACC cell viability assay (AID 1918968; further: nearly all actives have a fitted effect of over 35% in size; further: potency means the concentration at half of the fitted maximal effect). The method, boiled down: as §2
Assay [8] in a line: Quantitative High-Throughput drug screen in 47 multiple myeloma cell lines against the NCATS MIPE library collection: EJM_DSMZ cell viability assay (AID 1918926; further: nearly all actives have a fitted effect of over 30% in size; further: potency means the concentration at half of the fitted maximal effect). The method, boiled down: as §2
Assay [9] can be described thus: Quantitative High-Throughput drug screen in 47 multiple myeloma cell lines against the NCATS MIPE library collection: AMO1_DSMZ cell viability assay (AID 1918927; further: nearly all actives have a fitted effect of over 30% in size; further: potency means the concentration at half of the fitted maximal effect). The method, boiled down: as §2
Assay [10] in a line: Quantitative High-Throughput drug screen in 47 multiple myeloma cell lines against the NCATS MIPE library collection: ARD_JJKsccE7 cell viability assay (AID 1918929; further: potency means the concentration at half of the fitted maximal effect). The method, boiled down: as §2
Assay [11] is described as follows: Quantitative High-Throughput drug screen in 47 multiple myeloma cell lines against the NCATS MIPE library collection: INA6_PLB cell viability assay (AID 1918965; further: nearly all actives have a fitted effect of over 55% in size; further: potency means the concentration at half of the fitted maximal effect). The method, boiled down:
(§4)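 Viability readout: CellTiter-Glo luminescence following 5 min room-temperature incubation with reagent. Prior exposure: 48 h, 37C, humidified 5% CO2, 500 cells per well.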

A short description of assay [12]: Quantitative High-Throughput drug screen in 47 multiple myeloma cell lines against the NCATS MIPE library collection: KMS27_JCRB cell viability assay (AID 1918970). Further: nearly all actives have a fitted effect of over 30% in size. Further: potency means the concentration at half of the fitted maximal effect. The method, boiled down:
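ATP-based viability (CellTiter-Glo luminescence) is measured in cells treated 48 h with approved and investigational drugs at 37 °C. Controls are DMSO-only wells for full viability and media-only wells for none.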

Assay [13] in a line: Quantitative High-Throughput drug screen in 47 multiple myeloma cell lines against the NCATS MIPE library collection: H1112_PLB cell viability assay (AID 1918967; further: nearly all actives have a fitted effect of over 30% in size; further: potency means the concentration at half of the fitted maximal effect). The method, boiled down: as §2
The nature of assay [14]: Quantitative High-Throughput drug screen in 47 multiple myeloma cell lines against the NCATS MIPE library collection: KHM11_PLB cell viability assay (AID 1918962). Further: nearly all actives have a fitted effect of over 35% in size. Further: potency means the concentration at half of the fitted maximal effect. The method, boiled down:
as §1

A short description of assay [15]: Quantitative High-Throughput drug screen in 47 multiple myeloma cell lines against the NCATS MIPE library collection: KMM1_JCRB cell viability assay (AID 1918960). Further: nearly all actives have a fitted effect of over 30% in size. Further: potency means the concentration at half of the fitted maximal effect. The method, boiled down: as §3
The nature of assay [16]: Quantitative High-Throughput drug screen in 47 multiple myeloma cell lines against the NCATS MIPE library collection: JIM1_ECACC cell viability assay (AID 1918964; further: potency means the concentration at half of the fitted maximal effect). The method, boiled down:
as §2

A short description of assay [17]: Quantitative High-Throughput drug screen in 47 multiple myeloma cell lines against the NCATS MIPE library collection: Karpas417_ECACC cell viability assay (AID 1918961). The settings on record: Karpas417 myeloma viability, CellTiter-Glo ATP luminescence, 48 h; viability (% of DMSO): at 45.8 µM (top of the series). The method, boiled down:
as §4
In general terms: Cellular ATP, detected with luciferase, serves as a proxy for viable cell number.

Take `COc1ccc(-c2coc3cc(O)cc(O)c3c2=O)cc1`: the Potency entry in assay [1], in assay [2], in [3], in assay [5], in assay [6] and in [7] was “inactive” in each case. Moreover, the Potency in assay [4] was 18.7 µM (active).
Turning to `NC(=O)[C@@H](CCC(F)(F)F)N(Cc1ccc(-c2ncon2)cc1F)S(=O)(=O)c1ccc(Cl)cc1`, the Potency in assay [1] was 16.6 µM (active); in assay [8], 20.9 µM (active); in assay [11] it was 26.4 µM (active). Further, the Potency result in assay [9], in assay [10] and in assay [12] was “inactive” throughout.
For `Cn1cc(C=C2C(=O)Nc3cccnc32)c2ccccc21`, the Potency result in assay [1], in assay [8], in assay [13], in assay [7] and in assay [12] was “inactive” each time. Also, the Potency in [5] is 16.6 µM (active).
Regarding `CC(=O)Oc1cc2c(s1)CCN(C(C(=O)C1CC1)c1ccccc1F)C2` (stereo unspecified), the Potency in assay [2] was 3.32 µM (active); in assay [9], 1.87 µM (active); in [3], 1.32 µM (active); in assay [4], 1.18 µM (active); in [11], 4.69 µM (active); in assay [6], 2.35 µM (active). Besides, the Potency is 2.96 µM (active) in [13] and 1.87 µM (active) in assay [7].
For `O=C(O)c1ccc(-c2cc3cccnc3c(-c3ccc4nonc4c3)n2)cc1`, the Potency in assay [2] is 23.5 µM (active); in assay [8] it was 18.7 µM (active); in [14] it was 20.9 µM (active); in assay [11], 20.9 µM (active); in assay [7] it was 23.5 µM (active).
In the case of `Cc1ccc(C(C)(O)c2nc3ccccc3s2)c(C)c1` (stereo unspecified), the Potency entry in [2], in assay [3], in [10], in assay [15], in assay [5] and in [11] was “inactive” each time. Besides, the Potency entry in assay [6], in assay [13] and in assay [7] was “inactive” each time. Also, the Potency in assay [9] was 20.9 µM (active).
In the case of `CC[C@@H]1C=C(C)C[C@H](C)C[C@H](OC)[C@H]2O[C@@](O)(C(=O)C(=O)N3CCCC[C@@H]3C(=O)O[C@H](C(C)=C[C@@H]3CC[C@H](Cl)[C@H](OC)C3)[C@H](C)[C@@H](O)CC1=O)[C@H](C)C[C@H]2OC`, the Potency is 16.6 µM (active) in assay [2]; 9.35 µM (active) in assay [9]; 13.2 µM (active) in assay [3]; 13.2 µM (active) in [4]; 8.33 µM (active) in [15]; 18.7 µM (active) in assay [5]. The Potency in assay [11] is 5.26 µM (active); in assay [13], 18.7 µM (active); in assay [12], 8.33 µM (active).
On to `CC(=O)O[C@]1(C(C)=O)CC[C@@H]2[C@@H]3C[C@H](C)C4=CC(=O)CC[C@]4(C)[C@H]3CC[C@@]21C`, for which the Potency was 18.7 µM (active) in [2]; 20.9 µM (active) in [8]; 26.4 µM (active) in assay [3]; 4.69 µM (active) in [15]; 18.7 µM (active) in assay [11]; 20.9 µM (active) in assay [6]. The Potency in [7] is 18.7 µM (active). Also, the Potency entry in assay [14], in assay [5], in [16] and in assay [12] was “inactive” throughout.
For the compound `O=C(O)[C@H]1O[C@H](Oc2cc3oc(-c4ccccc4)cc(=O)c3c(O)c2O)[C@H](O)[C@@H](O)[C@H]1O`, the Potency in assay [1] is 26.4 µM (active); in assay [14], 20.9 µM (active). Also, the Potency entry in assay [10], in assay [11], in assay [13] and in [7] was “inactive” throughout.
Take `O=C1NC(=O)C(=Cc2ccc(-c3ccc(F)cc3)o2)S1`: the Potency result in assay [1], in assay [14], in assay [11] and in assay [12] was “inactive” each time. In addition, the Potency in [15] was 5.9 µM (active).
Regarding `O=C(O)c1c(Cl)c(Cl)c(Cl)c(Cl)c1-c1c2cc(I)c(=O)c(I)c-2oc2c(I)c(O)c(I)cc12`, the Potency in [2] was 14.8 µM (active); in assay [9], 13.2 µM (active); in [10], 8.33 µM (active); in assay [5], 7.43 µM (active); in assay [16], 2.35 µM (active); in assay [11], 10.5 µM (active). Besides, the figures for the Potency in [6], in assay [13] and in assay [7] were 5.9 µM (active), 3.32 µM (active) and 7.43 µM (active), respectively.
As to `Clc1ccc(CCC(Cn2ccnc2)Sc2c(Cl)cccc2Cl)cc1` (stereo unspecified), the Potency in assay [2] is 23.5 µM (active); in assay [9], 14.8 µM (active); in assay [10] it was 13.2 µM (active); in assay [4], 18.7 µM (active); in assay [7], 16.6 µM (active); in assay [12], 18.7 µM (active).
With `O=c1c(-c2ccc(O)cc2)coc2cc(OC3O[C@H](CO)[C@H](O)[C@H](O)[C@H]3O)cc(O)c12` (stereo partly specified), the Potency in [2] is 3.72 µM (active); in [3] it was 18.7 µM (active); in assay [5], 4.69 µM (active); in assay [7], 3.32 µM (active). Moreover, the Potency result in [9], in [16] and in assay [12] was “inactive” each time.
`C=C1C(=O)OC2C=C(C)CCC=C(C)CCC12` (stereo unspecified): the Potency was 18.7 µM (active) in [2]; 18.7 µM (active) in assay [9]; 20.9 µM (active) in assay [3]; 23.5 µM (active) in assay [10]; 16.6 µM (active) in assay [15]; 14.8 µM (active) in [16]. Moreover, the Potency is 16.6 µM (active) in [11]; 16.6 µM (active) in assay [6]; 20.9 µM (active) in assay [13]; 20.9 µM (active) in assay [7]; 20.9 µM (active) in assay [12]. Also, the Potency entry in assay [14] is “inactive”.
Turning to `Nc1ncnc2c1ncn2[C@@H]1O[C@@H](CO)[C@H](O)[C@H]1O`, the Potency result in assay [2], in [8], in assay [9], in [3], in [10] and in [4] was “inactive” in each case. Besides, the Potency entry in assay [5], in assay [16], in [11], in assay [13], in assay [7] and in [12] was “inactive” throughout.
`O=C(Nc1ccccc1Br)N[C@@H]1CCN(c2ccc(C(F)(F)F)cn2)C1`: the Potency entry in [1] and in assay [15] was “inactive” throughout. The Potency in [5] is 18.7 µM (active); in assay [11] it was 16.6 µM (active); in [7], 18.7 µM (active).
Regarding `CC(C)n1cnc2c(NCCCCCCNC(=O)OC(C)(C)C)nc(NCCO)nc21`, the Potency is 14.8 µM (active) in assay [2]; 20.9 µM (active) in assay [8]; 4.69 µM (active) in [9]; 5.9 µM (active) in [10]; 7.43 µM (active) in assay [15]; 23.5 µM (active) in [11]. Also, the Potency in [13] and in assay [7] was 23.5 µM (active) each time. In assay [16], the Potency result is “inactive”.
For the compound `CC(C)(C)C(=O)Oc1ccc2c(c1)nc(NC(=O)c1cccc([N+](=O)[O-])c1)n2CCCO`, the Potency entry in assay [2], in assay [9], in [10], in assay [4], in assay [15] and in assay [17] was “inactive” throughout. Moreover, the Potency result in assay [5], in assay [16], in assay [13], in [7] and in assay [12] was “inactive” each time. Besides, the Potency in [8] was 13.2 µM (active).
With `NC(CO)(CO)CCc1ccc(Sc2cccc(OCc3ccccc3)c2)cc1Cl`, the Potency is 9.35 µM (active) in assay [2]; 20.9 µM (active) in assay [9]; 23.5 µM (active) in assay [3]; 18.7 µM (active) in assay [15]; 7.43 µM (active) in assay [14]; 13.2 µM (active) in assay [5]. The Potency in assay [16] is 16.6 µM (active); in assay [11] it was 9.35 µM (active); in assay [13] it was 16.6 µM (active); in assay [7], 7.43 µM (active); in assay [12] it was 11.8 µM (active).

Source of the values: PubChem BioAssay (NCATS).
